This is a sample that favours compounds with a hit; in the whole collection about 32% have one here.
PostGolgi yeast: growth inhibition of a yeast mutant, post-Golgi transport screen. post-Golgi transport phenotypic cell assay. inhibition, % at 10 µM. hit rate 0.9% among 98,000. AID 739;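 note: yeast cells grown in 1536-well plates; yeast grown about 18 h at 30C before absorbance read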
CYP2C19 inhib: blocks human cytochrome P450 2C19; CYP2C19 Supersomes, luciferin-H EGE luminescence, 30 min; inhibition, % at 5 µM; hit rate 21% among 96,000; AID 778;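 active = CYP2C19 inhibition above a set limit at 5 µM in the primary screen, cut at about 50% in these data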
Target sequence (P33261 whole entry, looked up): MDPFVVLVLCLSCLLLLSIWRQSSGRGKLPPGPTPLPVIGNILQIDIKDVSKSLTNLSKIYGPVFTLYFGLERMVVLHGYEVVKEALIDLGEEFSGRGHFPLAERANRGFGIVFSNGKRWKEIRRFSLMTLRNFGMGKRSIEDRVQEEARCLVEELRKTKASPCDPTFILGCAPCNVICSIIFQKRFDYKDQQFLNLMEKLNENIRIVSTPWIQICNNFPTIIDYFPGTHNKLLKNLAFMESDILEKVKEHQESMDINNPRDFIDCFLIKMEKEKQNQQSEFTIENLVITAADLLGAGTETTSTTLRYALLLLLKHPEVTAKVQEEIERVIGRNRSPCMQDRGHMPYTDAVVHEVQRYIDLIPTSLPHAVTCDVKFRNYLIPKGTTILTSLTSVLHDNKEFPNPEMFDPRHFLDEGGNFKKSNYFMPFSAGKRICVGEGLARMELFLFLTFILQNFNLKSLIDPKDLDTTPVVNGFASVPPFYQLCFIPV
CYP2C9 activ: activators of human CYP2C9 | AID 1024 | P11712 | activation factor at 5 µM | recombinant CYP2C9, luciferin-H conversion, luminescence; active compounds read high; factor 1 = untreated enzyme, 0 = blocked | hit rate 1.4% among 96,000;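 active = activation factor of 2 or more for CYP2C9 at a 5 µM dose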
PostGolgi ctrl: inhibits growth of the yeast control strain; hit rate 5% among 98,000; inhibition, % at 10 µM; AID 738; efflux-deficient yeast background strain, growth absorbance A615, 16 h
CYP2C19 activ: cytochrome P450 2C19 (human) activation | recombinant CYP2C19, luciferin-H EGE luminescence; active compounds read high; 0 = fully inhibited enzyme, 1 = untreated enzyme | 96,000 tested, under 10 active | AID 1025 | activation factor at 5 µM | P33261;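 active = activation factor of at least 2 at 5 µM in the primary screen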
CYP2C9 inh: blocks human cytochrome P450 2C9. P11712. AID 777. CYP2C9 Supersomes, luciferin-H conversion, luminescence. inhibition, % at 5 µM. hit rate 20% among 96,000;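 active = blocking of liver enzyme CYP2C9 beyond about 50% at 5 µM, limit read from the data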
Large screens that a line does not name were inactive. Cut-off read from the data, not from the text of the source, unless noted: active = inhibition above about 30%; inactive = the rest.

NC(=O)CSc1ncc(-c2ccccc2)[nH]1	none
Cc1cc(C)c2cc(C#N)c(SCC(=O)NCc3ccco3)nc2c1	CYP2C9 inh 71.2
O=C(Nc1ccccc1C(F)(F)F)c1cccnc1	none
COc1ccc(C(C(=O)Nc2ccc(C(C)C)cc2)N(C)C(=O)CNC(C)=O)cc1 (centres undefined)	none
O=C(NCCCN1CCOCC1)c1ccco1	none
CCC(=O)OCCNc1cc(Sc2nc3ccccc3s2)c2nonc2c1[N+](=O)[O-]	PostGolgi yeast 94.2, PostGolgi ctrl 97.8, CYP2C9 inh 53.9
CCn1nc2cc(C(=O)NCCc3cccs3)ccc2c1OC	none
CC(=O)Oc1c(S(=O)(=O)c2ccccc2)c(C)nn1C(C)(C)C	CYP2C19 inhib 86
Cc1ccc(S(=O)(=O)N2CCOCC2)cc1C(=O)OCC(=O)N1c2ccccc2NC(=O)C1(C)C	none
CCOC(=O)c1c2c(c(=S)n(-c3ccccc3)c1N)CCC2	CYP2C19 inhib 60, CYP2C9 inh 54
O=C(Nc1nc2ccccc2[nH]1)C1CC(=O)N(c2ccc3c(c2)OCCO3)C1 (centres undefined)	CYP2C19 inhib 59, CYP2C9 inh 62
CCCOc1ccccc1C(=O)NC(CO)C(=O)O (centres undefined)	none
Nc1ccc2nc(SCc3ccc([N+](=O)[O-])cc3)sc2c1	CYP2C19 inhib 97, CYP2C9 inh 59
COc1cccc(-n2ccnc2SCC(=O)NCc2ccccc2)c1	CYP2C19 inhib 96
Cc1cnc(NC(=O)C(C)N2C(=O)C3CC=CCC3C2=O)s1 (centres undefined)	none
CCS(=O)(=O)n1nc(-c2ccc(Cl)cc2)nc1N	CYP2C19 inhib 53
CCCC(=O)Nc1nc(C)c(-c2csc(Nc3ccccc3OC)n2)s1	CYP2C9 inh 66.3
COc1ccc(OC)c(S(=O)(=O)N2C(C)CCCC2C)c1 (centres undefined)	CYP2C19 inhib 93, CYP2C9 inh 85
O=C1NC2(CCCCC2)N=C1c1ccc(F)cc1	none
COc1cc(CNCc2cccs2)ccc1OCc1ccccc1	CYP2C19 inhib 67
CCOC(=O)c1ccc2c(c1)nc(COc1ccc(OC)cc1)n2CC	CYP2C19 inhib 76, CYP2C9 inh 55
Cc1ccc(C(NC(=O)NCCCN2CCOCC2)=C(Cl)Cl)cc1F	none
Cc1oc(-c2ccccc2Cl)nc1CSCC(=O)O	none
CCOc1ccc(Cc2nc(-c3nonc3N)no2)cc1OCC	CYP2C19 inhib 50
CN1CCC(OC(=O)C23CCC(C)(C(=O)O2)C3(C)C)CC1 (centres undefined)	none
c1cncc(-c2nc(-c3ccco3)cs2)c1	none
Cc1c(NC(=O)c2n[nH]c(=O)c3ccccc23)c(=O)n(-c2ccccc2)n1C	none
CC(=O)N1CCN(S(=O)(=O)c2ccc(C)cc2)C1C(C)C (centres undefined)	CYP2C19 inhib 69
O=C(O)c1ccccc1-c1ccccc1C(=O)NCc1ccco1	none
COc1cc(C(=O)NCCC(=O)NCc2ccc3c(c2)OCO3)cc(OC)c1OC	none
N#CCCN/N=C(/Cc1nc2ccccc2[nH]1)c1ccc(Cl)cc1	CYP2C19 inhib 97.9, CYP2C9 inh 75.1
O=C1C2ON(c3ccccc3)C(c3ccccc3F)C2C(=O)N1c1ccccc1 (centres undefined)	none
CC(=O)c1cc(-c2ccc(F)cc2)n(CC(=O)NCc2cccs2)c1C	CYP2C19 inhib 81
O=C(CN1CCCCC1)Nc1cc(Cl)ccc1Cl	CYP2C19 inhib 63.2, CYP2C9 activ 2.2
CCCCNC(=O)Nc1nnc(-c2ccccc2)o1	none
Cc1nn(C)c(C)c1/C=N/NC(=O)c1csc2ccccc12	none
O=C(Nc1ccc(C#Cc2ccccc2)cc1)C1CC1	CYP2C9 activ 2.3
COc1ccc(S(=O)(=O)CC(O)CN2CCCC2=O)cc1 (centres undefined)	none
COc1ccc(C(CNC(=O)CCOc2ccccc2)N(C)C)cc1 (centres undefined)	CYP2C19 inhib 55
Cc1cc(NC(=O)CSc2ccc3nnc(-c4ccc(F)cc4)n3n2)no1	none
Cc1ccc2c(SCC(=O)NCc3ccco3)nc(-c3ccc(F)cc3)nc2c1	CYP2C9 inh 89.4
COC(=O)COc1ccc(S(=O)(=O)N2CCc3ccccc3C2)cc1C	CYP2C19 inhib 79, CYP2C9 activ 2.1
Cc1c(C(=O)N(C)C)sc(NC(=O)c2cccc([N+](=O)[O-])c2)c1C#N	none
COC(=O)c1ccccc1NC(=O)c1cccc(NC(=O)c2ccc(Br)o2)c1C	none
O=C(CC(c1ccccc1)c1ccccc1)Nc1ncn[nH]1	CYP2C19 inhib 50, CYP2C9 inh 83
Cc1cc(C)n(-c2nc(C)nc3c2cnn3-c2ccccc2)n1	none
O=C(CN(C1CCCCC1)C1CCCCC1)N1CCc2ccccc2C1	CYP2C19 inhib 76, CYP2C9 inh 65
COc1ccc(S(=O)(=O)Cc2ccc(C(=O)N3CCN(c4ccccn4)CC3)o2)cc1	CYP2C9 inh 80.6
COCCCn1c(SCC(=O)OC2CCCCC2)nnc1-c1ccco1	CYP2C9 activ 2.2
CC1Cc2ccccc2N1CC(=O)NC(=O)NCc1ccco1 (centres undefined)	CYP2C19 inhib 83, CYP2C9 inh 55
Clc1ccsc1-c1csc(-c2cccnc2)n1	PostGolgi yeast 81.4, CYP2C19 inhib 62.0, PostGolgi ctrl 85.1
Cc1cnc(-c2nnc(N(C)C(=O)c3ccccn3)s2)cn1	none (no result: PostGolgi yeast, PostGolgi ctrl)
COC(=O)c1[nH]c2ccccc2c1NC(=O)CNC1CCCCC1	none
CC(c1ccccc1)N1CC(C(=O)NC2CCCC2)CC1=O (centres undefined)	none
CCCCC(=O)Nc1ccc(C(=O)Nc2cccnc2)cc1	none
COc1ccc(-n2c(Cc3cccn3C)nnc2SCC(=O)NCC2CCCO2)cc1 (centres undefined)	none
COCCN1C(=O)c2ccccc2C(C(=O)NCCCN2CCCC2=O)C1c1c[nH]c2ccccc12 (centres undefined)	none (no result: CYP2C19 inhib, CYP2C9 activ, CYP2C19 activ, CYP2C9 inh)
COCCN(C(=O)Cc1cccs1)C(C(=O)NCc1ccc(OC)cc1)c1ccc(C(C)C)cc1 (centres undefined)	CYP2C9 inh 69
CNc1nc2c(c(=O)[nH]c(=O)n2C)n1CCOC	none
Cc1cc(Br)ccc1OCC(=O)N1CCCCCC1	none
O=S(=O)(c1cnc[nH]1)N1CCCCCC1	none
Nc1cc(=O)nc(SCC(=O)NC2CCCCC2)n1-c1ccccc1	none
COc1ccc(C2(CNC(=O)Cc3ccccc3)CCCC2)cc1OC	CYP2C19 inhib 61.9
CCOC(=O)C(C(=O)Nc1ccc(C)cc1)C1CCCCC1 (centres undefined)	CYP2C19 inhib 79, PostGolgi ctrl 40, CYP2C9 inh 56
Cc1ccc(C)c(OCC(=O)NCCN(C)C)c1	none
CCCc1nc(SCC(=O)N2CCc3ccccc32)c2c(C)c(C)sc2n1	CYP2C9 inh 80.3
COc1cccc(-c2nc3n(n2)C(c2cccs2)C(C(=O)Nc2cccnc2)=C(C)N3)c1 (centres undefined)	CYP2C19 inhib 77, CYP2C9 inh 99
OCC1(C2=NOC(O)(C(F)(F)F)C2)CCCCC1 (centres undefined)	none
O=C(NNC(=O)c1ccc(O)cc1O)c1ccc(Cl)cc1	CYP2C9 activ 2
Cc1ccc(S(=O)(=O)C2(C(=O)N3CCN(C4CCCCC4)CC3)CC2)cc1	none (no result: CYP2C19 inhib, CYP2C9 activ, CYP2C19 activ, CYP2C9 inh)

Screening results deposited in PubChem by several laboratories.
